Screening data deposited in PubChem BioAssay by National Center for Advancing Translational Sciences (NCATS).
DT40 TDP1 CPT: growth inhibition of DT40 Tdp1-/-;hTDP1 cells with camptothecin (screen for TDP1 inhibitors). chicken DT40 Tdp1-/-;hTDP1 cells + 20 nM CPT, ATP luminescence, 48 h. Potency, µM (highest dose often 46.2 µM), for inactives: at the top dose activity change, negative = growth inhibition, most hits filed as inhibitors. hit rate 12% among 420,000; also: potency is read from the fitted curve at half-maximal effect; nearly all actives have a fitted effect of over 55% in size
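Chicken DT40 Tdp1-/- cells complemented with human TDP1, 400 cells/well, exposed to compounds plus 20 nM camptothecin for at least 48 h at 37 C; viability read as ATP content by CellTiter-Glo luminescence.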
HT1080 IDH1KD tx: toxicity to HT-1080 IDH1 knockdown cells (counter line); HT-1080 IDH1 knockdown viability, ATP luminescence, 48 h; Potency, µM (highest dose often 46.1 µM), inactives show at the highest dose activity, negative = toxicity, usual class: cytotoxic; hit rate 2% among 360,000;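 also: potency is read from the fitted curve at half-maximal effect; 0% = DMSO wells and -100% = cell-free medium wells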
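IDH1KD HT-1080 cells, 750/well, RPMI + 5% FBS; compound pinned after 2 h settling; 48 h, 37 °C; CellTiter-Glo luminescence; % activity normalised to DMSO and no-cell wells; curves fitted, classed by r2 and efficacy.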
DT40 TDP1 no CPT: qHTS for Inhibitors of human tyrosyl-DNA phosphodiesterase 1 (TDP1): qHTS in cells in absence of CPT | AID 686978, 2013 | DT40 Tdp1-/- hTDP1 cells, no CPT, ATP luminescence, 48 h | hit rate 15% among 420,000 | Potency, µM (top dose mostly 46.2 µM), for the others: at the highest dose activity change, negative = growth inhibition, usual class: inhibitors; also: potency is read from the fitted curve at half-maximal effect; nearly all actives have a fitted effect of over 55% in size
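No-CPT arm: Tdp1-/-;hTDP1 DT40 cells (400/well) plus compounds, incubated ≥48 hr at 37 °C. Readout CellTiter-Glo luminescence.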
ELG1 repair inh: blocks ELG1-dependent DNA repair in HEK293T cells; Potency, µM (top dose mostly 46.1 µM), inactives show top-dose activity change, negative = inhibition, usual class: inhibitors; HEK293T ELG1-luciferase reporter, luminescence, 16 h; DNA damage induced by 5-fluorouridine; AID 504467; hit rate 2.3% among 330,000; also: potency is read from the fitted curve at half-maximal effect; nearly all actives have a fitted effect of over 55% in size
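Step one: seed 2,000 cells per well. Step two: pin-transfer compound or DMSO alongside 5-fluorouridine. Step three: incubate 16 hr, 37 °C, 5% CO2. Step four: add ONE-Glo, wait 30 min, read luminescence.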
IL1B secr inh: inhibitors of inflammasome signaling (IL-1 beta secretion); THP-1 LPS/ATP IL-1B secretion, AlphaLISA, 16 h; active compounds read low; activity change, % at 57.5 µM; hit rate 4.7% among 360,000; in the data active = activity change below about -50%; inconclusive = mostly about -30% to -49%
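Secreted IL-1B measured by AlphaLISA bead assay after 16 h compound exposure of THP-1 cells; compounds (final up to 57.5 uM) added 1 h before LPS (250 ng/mL) and ATP (1.25 mM) stimulation; lower signal means less secretion.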
HT1080NT lethal: kills 2HG-producing HT-1080-NT fibrosarcoma cells; HT-1080-NT fibrosarcoma viability, CellTiter-Glo ATP luminescence, 48 h; Potency, µM (doses to about 46.1 µM), inactives show at the highest dose activity, negative = less viability, hits mostly cytotoxic; hit rate 1.6% among 360,000; AID 686970;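 also: NT is the 2HG producing partner of a matched IDH1 knockdown line; potency is read from the fitted curve at half-maximal effect; 0% = DMSO-treated cells and -100% = media-only wells without cells; nearly all actives have a fitted effect of over 55% in size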
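HT-1080-NT; 750 cells/well; 5% FBS RPMI; 48 h compound, 37 degrees C; CellTiter-Glo luminescence; curve fitting and curve-class assignment.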
An asterisk follows results filed as active; ? = inconclusive; / = no result shown; [ ] = another dose, or the depositor's remark. Sampled rows, rich in hits. Any-hit rate of the full collection: about 19%. Unless noted, calls follow the shape of the dose curve; as a rule, active = well fitted curve in the direction sought with a large enough effect; inconclusive = small, poorly fitted or top-dose-only effect, or another doubt; inactive = no such curve, though single readings can be large; an effect the other way counts as inactive or inconclusive. Unless noted, % is scaled to controls: 0 for no effect and ±100 for the full control effect.

SMILES | DT40 TDP1 CPT | HT1080 IDH1KD tx | DT40 TDP1 no CPT | ELG1 repair inh | IL1B secr inh | HT1080NT lethal
COc1ccccc1OC(C)C(=O)Nc1c(C(=O)c2ccc(Cl)cc2)oc2ccccc12 (stereo unspecified) | -4.0% | / | 0.1% | / | / | /
CC(C)C[C@H](NC(=O)[C@@H](Cc1c[nH]c2ccccc12)NC(=O)[C@H](Cc1ccc(O)cc1)NC(=O)[C@H](CO)NC(=O)[C@H](Cc1c[nH]c2ccccc12)NC(=O)[C@H](Cc1cnc[nH]1)NC(=O)[C@@H]1CCC(=O)N1)C(=O)N[C@@H](CCCN=C(N)N)C(=O)N1CCC[C@@H]1C(=O)NCC(N)=O | 8.9% | / | -14.9% | / | / | /
O=C(Cc1ccccc1)Nc1ccc(C(=O)NCC2COc3ccccc3O2)cc1 (stereo unspecified) | 9.5% | -17.2% | ? | -3.4% | -26.9 | ?
CN1CCN(C(=O)C2=C[C@@H](c3csc4ccccc34)C[C@@H](OCc3ccc(CO)cc3)O2)CC1 | 20.6µM* | -3.9% | 18.4µM* | -13.5% | ? | -6.3%
c1ccc(Nc2ncnc3sc4c(c23)CCC4)cc1 | ? | -2.6% | -26.6% | -0.9% | 21.5 | 0.4%
Cc1sc2ncnc(N3CCC(C(=O)NNC(=O)COc4ccc(Br)cc4)CC3)c2c1C | ? | -4.5% | 23.1µM* | ? | -0.6 | -10.4%
O=C(N/N=C/c1cc([N+](=O)[O-])ccc1O)Nc1ccccc1 | ? | 16.4µM* | ? | ? | 110.8 | ?
CC1(C(=O)Nc2cccc3cccnc23)CCN1Cc1ccc(-c2ccccc2)o1 (stereo unspecified) | 23.1µM* | -11.4% | 18.4µM* | / | 33.3 | -1.3%
CCOC(=O)c1ccccc1NC(=O)CSc1ccc(-c2sc(C)nc2C)nn1 | 14.6µM* | / | 11.6µM* | / | / | /
O=C(N/N=C/c1cc([N+](=O)[O-])ccc1O)C12CC3CC(CC(C3)C1)C2 | ? | -16.1% | 23.1µM* | ? | 161.2 | -11.4%
O=C(NCCCN1CCOCC1)C(=O)N/N=C/c1c2ccccc2cc2ccccc12 | ? | ? | 20.6µM* | ? | 47.0 | ?
CCCCCNC(=O)C1CCC(Cn2c(=O)c3sccc3n(CC(=O)NCc3cccc(OC)c3OC)c2=O)CC1 (stereo unspecified) | 1.1% | / | -4.5% | / | / | /
O=C(CSc1nc2ccsc2c(=O)n1Cc1ccccc1Cl)NCc1ccc(F)cc1 | 16.4µM* | / | 20.6µM* | / | / | /
CC(C)(C)c1cc(NC(=O)c2cccs2)no1 | ? | -24.2% | 0.3% | / | -51.3* | -20.5%
Cc1ccccc1-n1c(C)cc(/C=N/Nc2ccc([N+](=O)[O-])cn2)c1C | 25.9µM* | ? | ? | ? | -12.7 | 23.1µM*
CCCCn1c(SCC(=O)N2CCOCC2)nc2ccccc2c1=O | -21.4% | -20.7% | -10.3% | 0.2% | -1.1 | -3.2%
Cc1cc(NC(=O)c2cc(-c3ccc(F)cc3)on2)nn1Cc1ccc(Cl)cc1 | ? | / | -20.1% | / | / | /
COc1ccc(N(CC(=O)N/N=C/c2ccco2)S(=O)(=O)c2ccccc2)cc1Cl | -29.0% | 6.0% | -8.3% | 0.0% | -9.4 | 5.2%
CC(C)NC(=O)C1=CC(c2ccc3c(c2)OCO3)=NS(=O)(=O)N1C | 1.2% | / | -6.4% | / | / | /
COc1ccccc1CCNC(=O)C(=O)NCC(c1cccnc1)N1CCN(c2ccccc2)CC1 (stereo unspecified) | 11.6µM* | / | 11.6µM* | / | / | /
CCN(CC)c1nc(-c2cccc(OC)c2O)nc2ccccc12 | 18.4µM* | ? | 23.1µM* | ? | -16.1 | -1.8%
COc1ccc(-c2cc(C(C)=O)c(C)n2CCC(=O)NC2CCCCC2)cc1 | 23.1µM* | / | ? | / | / | /
CN(C)c1ccc(-c2ccnc3c2CC(C)(C(=O)NCc2ccc(F)c(F)c2)O3)cc1 (stereo unspecified) | 9.2µM* | ? | 9.2µM* | / | 0.1 | ?
CCCc1cc(=O)[nH]c(SCC(=O)Nc2ccc(N3CCCCC3)cc2)n1 | -3.8% | -6.1% | ? | 0.3% | 32.2 | -1.8%
C/C(=N\NC(N)=S)c1ccc(-n2ccnc2)cc1 | 0.6% | -0.7% | -11.5% | ? | 0.0 | -1.7%
SMILES | DT40 TDP1 CPT | HT1080 IDH1KD tx | DT40 TDP1 no CPT | ELG1 repair inh | IL1B secr inh | HT1080NT lethal
COc1cc(NC(=O)COc2ccc(-n3ccnc3)cc2)cc(OC)c1 | ? | -26.0% | ? | ? | -106.0* | -26.7%
COc1ccc(CNC(=O)COC(=O)/C=C/c2cccc(Cl)c2)cc1 | -3.0% | -2.2% | -4.1% | 12.5% | -12.9 | -1.1%
CC(NC(=O)COC(=O)c1cc(S(=O)(=O)N2CCOCC2)ccc1F)c1ccccc1 (stereo unspecified) | 11.0% | -4.6% | -7.2% | -9.0% | -23.6 | -0.3%
O=C(C1=COCCO1)N1CCN(c2nc3ccc([N+](=O)[O-])cc3s2)CC1 | 9.2µM* | -1.9% | 5.17µM* | 11.2% | 1.7 | 2.8%
COc1ccc(NC(=O)CN2C(=O)COc3ccc(S(=O)(=O)N4CCCCC4)cc32)cc1OC | ? | 2.0% | ? | 1.4% | -4.2 | 0.2%
CCN(CC)C(=O)C1=C(C)N(Cc2ccc(OC)cc2)C(=O)C(CC(=O)NC(c2ccccc2)c2ccccc2)C1 (stereo unspecified) | -3.5% | -2.5% | ? | / | ? | -11.5%
CCc1cccc(NC(=O)c2cccc3c2C(=O)N(C2CCCCC2)C3)c1 | ? | 4.2% | 18.4µM* | -2.6% | -15.3 | 7.4%
CC(C)CNC(=O)CC(c1ccccc1)c1ccccc1 | -2.6% | 1.6% | -17.7% | -5.0% | 8.0 | 8.3%
CS(=O)(=O)c1ccc(NC(=O)C2CC(=O)N(c3ccc4c(c3)OCCO4)C2)cc1 (stereo unspecified) | -1.0% | 3.0% | -15.4% | -5.3% | -3.3 | -0.6%
CC(C)c1ccc(NC(=O)c2cccc3c2C(=O)N(C2CCCCC2)C3)cc1 | 1.9% | / | -8.0% | / | / | /
NCCCCc1ccc2ccc3cccc4ccc1c2c34 | 16.4µM* | -21.0% | ? | 1.2% | -28.2 | ?
CC(=O)N1CCN(Cc2nc(C(c3ccccc3)c3ccccc3)no2)CC1 | -4.1% | 2.5% | -17.2% | -11.3% | 2.9 | -2.3%
O=C(c1ccc(F)cc1)N1CCC(c2nc3ccccc3s2)CC1 | -29.6% | / | ? | / | / | /
Cc1ccc(C(=O)c2c3ccc(C(F)(F)F)cc3[n+]([O-])n2CCCC(N)=O)cc1 | -8.8% | -3.2% | -13.7% | 2.6% | -4.0 | -4.4%
COc1cc(Cl)c(C)cc1Nc1ncccn1 | 8.1% | -0.3% | -25.5% | 14.6% | -1.9 | -1.6%
CCCCCNC(=O)C(c1cc2ccccc2o1)n1c(=O)c(-c2ccco2)nc2ccccc21 (stereo unspecified) | ? | -13.9% | 16.4µM* | / | 33.7 | 2.3%
Cc1ccc(Cn2nc(C)c(NC(=O)c3noc4c3CCCCC4)c2C)cc1 | -29.7% | 0.0% | ? | ? | 1.4 | 5.5%
